Hits are enriched below; roughly 2.6% of the tested compounds scored in any of these assays.
Nrf2 inh: Nrf2 qHTS screen for inhibitors | A549 ARE-Fluc reporter, luciferase luminescence, 18-24 h | Potency, µM (titrated, usually from 46 µM), without a hit: top-dose activity change, negative = inhibition, most hits filed as inhibitors | actives 2.1% (n = 360,000); further: potency means the concentration at half of the fitted maximal effect; on the % scale 0 is the no-effect control and ±100 the full control effect; nearly all actives have a fitted effect of over 60% in size
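Concentration-response testing used A549 ARE_Fluc cells at 5000 cells/well. Following an 18-24 h compound incubation, viability was read by fluorescence (Ex 405/Em 525) and luciferase output by luminescence.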
A549 tox: Nrf2 qHTS screen for inhibitors: counterscreen for cytotoxicity | A549 ARE-Fluc cells, CellTiter-Fluor viability, 18-24 h | Potency, µM (doses to about 46 µM), without a hit: at the highest dose activity change, negative = cytotoxicity, actives largely listed as inhibitors | actives 0.16% (n = 390,000); further: potency means the concentration at half of the fitted maximal effect; on the % scale 0 is the no-effect control and ±100 the full control effect
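Cytotoxicity counterscreen: CellTiter-Fluor fluorescence was measured in A549 ARE_Fluc cells after 18-24 h of compound exposure in a concentration series. The subsequent BugLite luminescent read reports ARE-luciferase activity.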
A-T KAP1 phos: qHTS Assay for Identifying a Potential Treatment of Ataxia-Telangiectasia; F2112 A-T fibroblasts, KAP-1 phosphorylation AlphaLISA; neocarzinostatin DNA damage 30 min before lysis; Potency, µM (doses to about 57.5 µM), for the others: at the top dose activation, hits mostly activators; actives 0.19% (n = 320,000); AID 485349, 2010; further: potency means the concentration at half of the fitted maximal effect; % of control where 0% means no effect; nearly all actives have a fitted effect of over 45% in size
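hTERT-immortalized A-T patient fibroblasts (F2112), 500 cells/well in OPTI-MEM, 1% FBS, got compounds for 60 min, then NCS for 30 min at 37C. Lysates were then assayed for phospho-KAP-1 by AlphaLISA (anti-pKAP1 donor, anti-KAP1 acceptor beads), 6 hr at 25C.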
Nrf2 activator: qHTS of Nrf2 Activators | AREc32 ARE-luciferase reporter (MCF7-derived line), luminescence, 24 h | Potency, µM (titrated, usually from 46.1 µM), without a hit: at the highest dose activation, most hits filed as activators | actives 0.31% (n = 410,000); further: potency means the concentration at half of the fitted maximal effect; % of control where 0% means no effect; nearly all actives have a fitted effect of over 65% in size
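Reporter line AREc32 (ARE-Fluc), seeded overnight in OPTI-MEM with 5% FBS; compound pin-transferred, 24 hr at 37 deg C, 5% CO2; luminescent read-out.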
TCR act: Activators of T cell receptors: qHTS campaign; primary human leukocytes, anti-CD3, IL-2 HTRF, 48 h; Potency, µM (doses to about 9.22 µM), for inactives: at the highest dose activation of IL-2 secretion, hits mostly activators; AID 504894, 2011; 330,000 tested, under 10 active; further: % of control where 0% means no effect
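48 hr co-incubation of compounds, a-CD3 beads and primary human leukocytes; IL-2 quantified homogeneously by HTRF with anti-IL-2 K and d2 conjugates.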
CCT modulator: High-Throughput Screening for Modulators of Cytosolic Chaperonin Activity; AID 651819, 2012; actives 0.3% (n = 360,000); purified chaperonin ATPase assay, HTRF ADP detection, 30 min; activity change, % (no concentration beside the values), hits read low; in the data active means activity change below about -30%; further: on the % scale 0 is the no-effect control and ±100 the full control effect
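TRiC at 40 or 20 nM final (batch-dependent) in 30 mM Tris pH 7.4, 100 mM KCl, 5 mM MgCl2, 1 mM DTT, with compound at single 76 uM and 10 uM ATP, 30 min at 37 deg C. ADP detected by HTRF Transcreener, 665/615 ratio.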
An asterisk follows results filed as active; ? = inconclusive; . = no result shown; [ ] = remark or other dose. Unless noted, the call rests on the fitted dose curve; in most records, active means well fitted curve in the direction sought with a large enough effect; inconclusive means small, poorly fitted or top-dose-only effect, or another doubt; inactive means no such curve, though single readings can be large; an effect the other way counts as inactive or inconclusive.

SMILES | Nrf2 inh | A549 tox | A-T KAP1 phos | Nrf2 activator | TCR act | CCT modulator
Cc1cc(C)c2c(c1)/C(=C/C(=O)c1ccc(Br)s1)C(=O)N2 | 9.2µM* | ? | 0% | 0% | -4% | -6
CC(=O)NS(=O)(=O)c1ccc(NC(=O)c2cccc(OCc3c(C)noc3C)c2)cc1 | 2% | 0% | 2% | 2% | 1% | 1
O=C(Nc1cccs1)Nc1cccnc1Cl | 0% | 2% | -1% | 11µM* | 5% | 2
CCn1c(SCC(=O)Nc2ccc3c(c2)OCO3)nnc1C1CC1 | ? | 3% | 7% | 0% | 6% | -1
CCOC(=O)Cc1csc(NC(=O)CSc2nnc(C(C)C)n2C)n1 | 11% | -2% | 0.71µM* | 0% | -2% | 1
CN(C)CC(C(=O)c1ccccc1)c1ccccc1 (stereo not given) | 10% | -10% | 32µM* | ? | 2% | -2
CC(=O)NC(c1ccccc1)c1cc(Cl)c2cccnc2c1O (stereo not given) | 18µM* | ? | 11% | 3% | -3% | -1
Cc1cccc(OCc2nc(C#N)c(N3CCCC3)o2)c1 | ? | 8% | 2% | -1% | -17% | -30*
CCN(CC)c1ccc(C(=O)NNC(=O)CCNC(=O)c2ccccc2)cc1 | 18% | 20% | -11% | 4% | 2% | 1
Cc1ccc(C)c(S(=O)(=O)NCc2ccc(C(=O)N3CCN(C)CC3)cc2)c1 | 9% | -2% | -13% | -1% | 4% | -2
COc1cccc(-c2nc(SCC(=O)N3CCc4ccccc43)c3c(=O)n(C)c(=O)n(C)c3n2)c1 | . | 15% | . | 0% | . | .
Cc1cc2c(s1)c1cnn(Cc3cc(C(F)(F)F)ccc3F)c(=O)c1n2C | 4% | 0% | . | . | . | .
O=C(c1cc2c(=O)[nH]c3ccccc3c2s1)N1CCN(c2ccc(F)cc2)CC1 | 5% | -1% | . | -1% | . | .
COc1ccc(-n2nnnc2SCC(=O)Nc2nc3c(s2)CCCC3)cc1 | 16µM* | -15% | 1% | 0% | -5% | 1
CCCOc1ccc(C(=O)CCC(=O)OCC(=O)Nc2ccc(OCC)cc2)cc1 | . | . | 14µM* | . | . | .
Cc1cccc(C(=O)N2CCN(c3ncnc4c3cnn4-c3ccccc3)CC2)c1 | 18µM* | -15% | -6% | 3% | 1%[46.1 µM] | -2
O=C(CC1SC(=Nc2cccc3ccccc23)N(Cc2ccccn2)C1=O)Nc1ccccc1Br (stereo not given) | 5.2µM* | -19% | 0% | 4% | -3% | -3
COc1ccc(/C(C)=N/NC(=O)OC(C)(C)C)cc1[N+](=O)[O-] | -16% | 0% | 9% | 6% | 3% | -4
Cc1cc(Br)c2c(c1)/C(=C/C(=O)c1cccs1)C(=O)N2 | -7% | 1% | 7% | 23% | -23% | -4
COc1ccc(C2Nc3ccccc3C(=O)N2Cc2ccccc2)cc1COc1ccccc1OC (stereo not given) | -27% | 2% | . | . | . | .
CC(C)N(C(=O)[C@H]1CC(CC(=O)NCc2ccco2)C(=O)N2CCc3c([nH]c4ccccc34)[C@]12C)C(C)C (stereo not given in full) | 10% | -2% | 0% | 0% | -30% | -1
COc1ccc(NC(=O)CSc2nc(-c3ccccc3)[nH]c2-c2ccccc2)cc1OC | 16µM* | -18% | . | 0% | . | .
O=C(c1ccccc1)N1CCN(Cc2ccc3c(c2)OCO3)CC1 | 1% | -4% | 4% | -1% | 11% | 1
COc1ccc(-n2c(=S)[nH]c3cc(C(=O)NCc4ccc(F)cc4)ccc3c2=O)c(OC)c1 | 16µM* | 1% | -5% | 0% | 1% | -2
Cc1ccc(S(=O)(=O)N2CCN(c3nc(-c4cccs4)nc4ncccc34)CC2)cc1 | 12µM* | -15% | . | . | . | .
SMILES | Nrf2 inh | A549 tox | A-T KAP1 phos | Nrf2 activator | TCR act | CCT modulator
Cc1ccc(OCc2nnc(SCc3ccc(C#N)cc3)n2-c2ccc(C)cc2)cc1 | 18µM* | ? | 3% | 5% | -2% | 1
COc1ccc(C(=O)Nc2ccc(C(=O)OCc3cc(=O)n4nc(C5CC5)sc4n3)cc2)cc1 | . | -3% | . | 0% | . | .
COc1ccc(NC(=O)/C(C#N)=C/c2cc(C)n(-c3ccc(N4CCOCC4)c([N+](=O)[O-])c3)c2C)cc1 | 6.5µM* | -12% | 4% | -1% | -3%[46.1 µM] | -4
COc1ccc(/C=C/C(=O)N2CCC(C(N)=O)CC2)cc1S(=O)(=O)N1CCOCC1 | -2% | -1% | 1% | 1% | 8% | -1
CN(c1ccccc1)S(=O)(=O)c1cccc(NC(=O)Cn2cnc3c2c(=O)n(C)c(=O)n3C)c1 | 10µM* | 0% | 8% | 0% | -3%[46.1 µM] | 1
CC1CCCCN1CCCNC(=O)Cn1ncc2c3ccccc3n(C)c2c1=O (stereo not given) | ? | -2% | . | 3% | . | .
C=CCSc1ncc(-c2ccccc2)cn1 | ? | 0% | 0% | 3% | -10% | -1
OC1CCN(c2c3c(nc4cc(-c5cccc(F)c5)nn24)CCCC3)CC1 | 23µM* | ? | 12% | 8% | 5% | -1
CN(Cc1ccccc1F)C(=O)c1cccc(NC(=O)CC2SC(N3CCCCC3)=NC2=O)c1 (stereo not given) | 18µM* | -11% | . | 4% | 0% | 0
c1ccc2oc(Cc3ccc(Cc4nc5ccccc5o4)cc3)nc2c1 | 26µM* | -18% | -1% | 0% | 0%[46.1 µM] | 0
Cc1cc(S(=O)(=O)N(Cc2ccc(C(C)C)cc2)CC2CCCO2)ccc1-n1cnnn1 (stereo not given) | 23µM* | -10% | . | -1% | . | -2
FC(F)Oc1ccc(-n2cc(-c3ccc(Cl)cc3)[n+]3c2CCCCC3)cc1 | 6% | -5% | 14µM* | 0% | 1% | -5
CCN(CC)c1nc2c(S(=O)(=O)c3ccc(C)cc3)nnn2c2ccsc12 | 0% | 3% | . | -1% | . | .
Nc1cc(OC(=O)c2ccc(F)cc2)nn1S(=O)(=O)c1ccc(F)cc1 | ? | -5% | -3% | -1% | 0% | -1

From PubChem
